About 83,000 compounds went through this panel and 20% of them were active in at least one assay; those are over-represented in the sample as a whole.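 Growth was measured after 48 h exposure to one concentration of compound in 96-well plates. Values under 10 count as active.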 Unmarked numbers belong to inactive results. Active and inactive are the calls of the source.

In this experiment the test system is MDA-MB-468 breast. In words: NCI-60 one-dose screen, 48 h (100 = growth as untreated, 0 = no growth, -100 = all killed). The note with it: 10 µM unless noted.
For `O=Cc1[nH]c(Sc2ccccc2)c2ccccc12`, the growth was 47.7%. Regarding `Nc1nc(N)c2nc(-c3cccc(O)c3)c(-c3cccc(O)c3)nc2n1`, the growth is 10.4%. The value for `O=C1/C(=C(/c2ccccc2)N2CCOCC2)Cc2ccccc21` was -19% (active); that for `CCN(CC)CCCCNc1c2ccccc2[n+](C)c2c1[nH]c1ccccc12` was -58.5% (active); that for `O=C(/C=C/Nc1ccc(S(=O)(=O)O)cc1)c1ccc(F)cc1` was 95.8%. For `Clc1ncnc2scc(C3COc4ccccc4O3)c12` (stereo not given) the value was -3.8% (active); for `COC(=O)C(CSC(c1ccccc1)(c1ccccc1)c1ccccc1)NC(=O)C(CC(N)=O)NC(=O)OCc1ccccc1` (stereo not given), -17.7% (active); for `CC(=O)Nc1nc(C)c(C(=O)NNC(=O)Nc2ccccc2)s1`, 61.4%.

Regarding `FC(F)(F)c1[nH]ncc1-c1nc2c(N3CCCCC3)cc3[nH]ncc3c2c2c1CCCC2`, the growth is -25.6% (active). Take `O=C(Cn1cc(-c2ccccc2)nn1)Nc1nc(-c2ccc(Cl)cc2)cs1`: the growth is 92.6%. Regarding `S=C(Nc1ccc(Cl)cc1)Nc1ccc(Cl)cc1` (tested in a mixture with another compound), the growth is -16.6% (active). On to `Cn1cc(C(=O)c2nc(-c3c[nH]c4ccccc34)no2)c2cc(F)ccc21`, for which the growth is 63%.

As for `O=C(N/N=C\c1c(O)ccc2ccccc12)C1CC1`, the growth is 11.8%. As to `Nc1cc(C(=O)O)[nH]c(=S)n1`, the growth is 95.3%. The value for `NC1=CSC2=N/C(=C\c3ccc(Cl)cc3)C(=O)N12` was 64.5%; that for `O=[N+]([O-])c1cc(Br)cc2c1[nH]c1ccc(Br)cc12` was 70.3%. For the compound `O=C1/C(=C/c2ccc(OCCCOc3ccc(Cl)cc3)cc2)N=C2SCCCN12`, the growth was 61.2%. The value for `C/C(=C/CCC(C)[C@@H]1CC[C@]2(C)C3=C(CC[C@@]12C)[C@@]1(C)CCC(=O)C(C)(C)[C@@H]1CC3)C(=O)O` (stereo not given in full) was -60.4% (active). The value for `COc1cc2oc(-c3cccc(N)c3)cc(=O)c2c(OC)c1OC` was 99.9%; that for `O=C(c1ccc(/C=C/c2n[nH]c3ccccc23)cc1)N1CCNCC1` was 65.9%. The value for `CC(C)C1=NOC(=O)C1=Cc1cn(-c2cccnc2)nc1-c1ccccc1` was 108%; that for `Cc1ccc([C@H]2c3[nH]c4ccccc4c3C[C@H]3C(=O)N(CCCCCCC(=O)NO)CC(=O)N23)s1` was 37.3%; that for `Oc1ccccc1/C=N/Nc1nc2ccccc2s1` was 21.5%. With `C[C@@H]1COC(Nc2ccc3ncnc(Nc4ccc(OCc5nccs5)c(Cl)c4)c3c2)=N1`, the growth is -16.4% (active).

In the case of `N=C(N)c1ccc(-c2ccc(-c3cccs3)s2)s1`, the growth is -90.3% (active). With `COc1cc(NC(=O)c2cc3ccccc3nc2Nc2ccc(F)cc2)cc(OC)c1OC`, the growth was -0.996% (active). For `O=C1/C(=C/c2ccc(Cl)cc2)SC(=S)N1CCc1ccc(O)cc1`, the growth was 73.1%. For `CN1CCN(c2ccc3nc(-c4cc(C(C)(C)C)c(O)c(C(C)(C)C)c4)[nH]c3c2)CC1` the value was 65.4%; for `O=C(Nc1ccc(-c2ccnc(Nc3ccc(N4CCOCC4)cc3)n2)cc1)[C@@H]1CCCN1`, 36.2%; for `O=C(/C=C/c1ccccc1)c1ccccc1`, 74.8%. Consider `CCOc1ccc2nc(C)cc(Nc3ccc(Br)cc3)c2c1`, for which the growth was 100%.

Regarding `CCOc1cc(CNc2ccc(N3CCOCC3)c(C(=O)O)c2)ccc1OC`, the growth is 94.7%. In the case of `CCOCC(O)(c1ccc(Cl)cc1)c1ccc(Cl)cc1`, the growth was 102%. `CCOCC[P+](c1ccccc1)(c1ccccc1)c1ccccc1`: the growth was 2.17% (active). For `Nc1nc2c3ccncc3cc(-c3cccc(Cl)c3)c2c2cnccc12` the value was 36.6%. In the case of `COc1ccc(-c2nc(SC(C)C)nc(NNC(N)=O)c2C#N)cc1`, the growth was 80.5%. Turning to `COc1ccc(CN2CCCC(C(=O)c3ccc(C(F)(F)F)cc3)C2)c(O)c1` (stereo not given), the growth is 12.9%. For `Nc1nc2ccccc2c2c1S(=O)(=O)c1ccc(Cl)cc1C2=O` the value was 10.8%. The value for `Cn1cc(-c2cc(N)n3nc(-c4cn(C)c5ccccc45)cc3n2)c2ccccc21` was 75%. With `COC(=O)/C=C/C(=O)c1cc(C)cc(C)c1O`, the growth is 110%.

Values taken from PubChem BioAssay (NCI).
